Experimental data: the supplement of paper PMC8728848
About 410 targets per protein were measured; listed, in parts, are those with the strongest signals and a random draw of the rest.

Key:
Assay in all cases: glycan array binding signal (z-score within array); higher = stronger binding
Conditions in all cases: glycan notation: IUPAC condensed, linker removed
Glc(a1-4)Glc = molecular target: Glc(a1-4)Glc
Summary of the method: (§1)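 Arrays were curated from the Consortium for Functional Glycomics database, 3228 in total, and kept only where the protein sequence was available. Binding is expressed as a within-array Z-score. This score was averaged across arrays of the same protein sequence at different concentrations or buffers and across linkers, and negative values can be read as non-binding.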

GlcA(b1-3)GlcNAc = molecular target: GlcA(b1-3)GlcNAc
Summary of the method: as §1

[1] = molecular target: GlcNAc(a1-4)Gal(b1-4)GalNAc
Summary of the method: as §1

[2] = molecular target: GlcNAc(a1-4)Gal(b1-4)GlcNAc(b1-3)Gal(b1-4)GlcNAc
Summary of the method: as §1

[3] = molecular target: GlcNAc(b1-3)Gal(b1-4)GlcNAc(b1-3)Gal(b1-4)GlcNAc(b1-3)Gal(b1-4)GlcNAc(b1-2)Man(a1-3)[GlcNAc(b1-3)Gal(b1-4)GlcNAc(b1-3)Gal(b1-4)GlcNAc(b1-3)Gal(b1-4)GlcNAc(b1-2)Man(a1-6)]Man(b1-4)GlcNAc(b1-4)[Fuc(a1-6)]GlcNAc
Summary of the method: as §1

[4] = molecular target: GlcNAc(b1-3)Gal(b1-4)GlcNAc(b1-3)Gal(b1-4)GlcNAc(b1-3)Gal(b1-4)GlcNAc(b1-3)Gal(b1-4)GlcNAc(b1-2)Man(a1-3)[GlcNAc(b1-3)Gal(b1-4)GlcNAc(b1-3)Gal(b1-4)GlcNAc(b1-3)Gal(b1-4)GlcNAc(b1-3)Gal(b1-4)GlcNAc(b1-2)Man(a1-6)]Man(b1-4)GlcNAc(b1-4)[Fuc(a1-6)]GlcNAc
Summary of the method: as §1

[5] = molecular target: GlcNAc6S(b1-3)Gal(b1-4)GlcNAc
Summary of the method: as §1

[6] = molecular target: Man(a1-3)[Man(a1-6)]Man(a1-6)[Man(a1-3)]Man(b1-4)GlcNAc(b1-4)GlcNAc
Summary of the method: as §1

[7] = molecular target: Man(a1-3)[Man(a1-6)]Man(b1-4)GlcNAc(b1-4)GlcNAc
Summary of the method: as §1

[8] = molecular target: Neu5Ac(a2-3)Gal(b1-3)GalNAc6S
Summary of the method: as §1

[9] = molecular target: Neu5Ac(a2-3)Gal(b1-4)GlcNAc(b1-2)Man
Summary of the method: as §1

[10] = molecular target: Neu5Ac(a2-3)Gal(b1-4)GlcNAc(b1-2)[Neu5Ac(a2-3)Gal(b1-4)GlcNAc(b1-4)]Man(a1-3)[GlcNAc(b1-4)][Neu5Ac(a2-3)Gal(b1-4)GlcNAc(b1-2)[Neu5Ac(a2-3)Gal(b1-4)GlcNAc(b1-6)]Man(a1-6)]Man(b1-4)GlcNAc(b1-4)GlcNAc
Summary of the method: as §1

[11] = molecular target: Neu5Ac(a2-3)Gal(b1-4)GlcNAc(b1-2)[Neu5Ac(a2-3)Gal(b1-4)GlcNAc(b1-6)]Man(a1-6)[Neu5Ac(a2-3)Gal(b1-4)GlcNAc(b1-2)Man(a1-3)]Man(b1-4)GlcNAc(b1-4)GlcNAc
Summary of the method: as §1

[12] = molecular target: Neu5Ac(a2-3)Gal(b1-4)GlcNAc(b1-6)GalNAc
Summary of the method: as §1

[13] = molecular target: Neu5Ac(a2-6)Gal(b1-4)GlcNAc
Summary of the method: as §1

[14] = molecular target: Neu5Ac(a2-6)Gal(b1-4)GlcNAc(b1-2)Man(a1-3)[Neu5Ac(a2-3)Gal(b1-4)GlcNAc(b1-2)Man(a1-6)]Man(b1-4)GlcNAc(b1-4)GlcNAc
Summary of the method: as §1

[15] = molecular target: Neu5Ac(a2-6)Gal(b1-4)GlcNAc(b1-2)Man(a1-6)[Gal(b1-4)GlcNAc(b1-2)Man(a1-3)]Man(b1-4)GlcNAc(b1-4)GlcNAc
Summary of the method: as §1

[16] = molecular target: Neu5Ac(a2-6)Gal(b1-4)GlcNAc(b1-3)Gal(b1-3)GlcNAc
Summary of the method: as §1

[17] = molecular target: Neu5Ac(a2-6)GlcNAc(b1-4)GlcNAc(b1-4)GlcNAc
Summary of the method: as §1

[18] = molecular target: Neu5Ac(a2-8)Neu5Ac(a2-8)Neu5Ac(a2-3)[GalNAc(b1-4)]Gal(b1-4)Glc
Summary of the method: as §1

B1: GS7807E-bfa-538-23-538 (Bacteroides fragilis) (protein)
chain: TDSFESFNTNEAGFDNDSKKQDFNYYGIPLGIIQQGIYFNYDWGSGKNWPFQTMQNLGADLFSGYVHDFNPFNEGKNNSTYYMMDGWNGSTWDNTYGYIMPEVQKSETINEKDNIGFFGITKILKVELMHRLSDLYGPIVYTQFGSKTGSTPDTQQEAYKAFFNDLDTGIAKIREYQKANPDIESFAKFDILMPQGKRTFSEWIRFANSLRLRLAVRIAMADSKLAVAEAQKALTDEEGLLEGNDEVVAVSTSSGYTNPFGEINKAWGEVFMNANMESLLVGYEDPRMEKYFDKATGSDATSLIDYKGTYKGIRQGTGFSHKNYNGHSKSTITQQTDAVLMTPAEVWFLRAEAALRGWSSESVKDCYEKGVKASFAQWGAAGAEAYLESDRKPSDYVDAFKAANNVKAVNTLTPKWDDAAGNEDKLGRIITQKWLAMFPEGGEAWAEQRRTGYPRLFPVLVNQSEGTVDTNLGPRRLNFFVGIKTTNPEQYTQLVNALGGIDNCGTRLWWDTGRNF
With B1 the “glycan array binding signal (z-score)” value (Glc(a1-4)Glc) was -0.685, the “glycan array binding signal (z-score)” value (GlcA(b1-3)GlcNAc) was -0.585 and the “glycan array binding signal (z-score)” value [1] was -0.527. The “glycan array binding signal (z-score)” value [2] was -0.642, the “glycan array binding signal (z-score)” value [3] was -0.408 and the “glycan array binding signal (z-score)” value [4] was -0.491. For the same binder, the “glycan array binding signal (z-score)” value [5] was 3.84, the “glycan array binding signal (z-score)” value [6] was 3.45 and the “glycan array binding signal (z-score)” value [7] was -0.656. For the same binder, the “glycan array binding signal (z-score)” value [8] was -0.669, the “glycan array binding signal (z-score)” value [9] was 2.92 and the “glycan array binding signal (z-score)” value [10] was -0.734. For the same binder, the “glycan array binding signal (z-score)” value [11] was 0.242, the “glycan array binding signal (z-score)” value [12] was 0.432 and the “glycan array binding signal (z-score)” value [13] was -0.395. The “glycan array binding signal (z-score)” value [14] was -0.678, the “glycan array binding signal (z-score)” value [15] was 3.21 and the “glycan array binding signal (z-score)” value [16] was -0.187. The “glycan array binding signal (z-score)” value [17] was -0.677 and the “glycan array binding signal (z-score)” value [18] was 2.93.
